# Bioassay records: PubChem BioAssay, National Center for Advancing Translational Sciences (NCATS)
# The list is not random: actives were taken first. Their share in the collection is about 11%.
# Pf growth 48h: P. falciparum growth inhibition at 48 hours (one generation) | P. falciparum luciferase growth in erythrocytes, 48 h | Potency, µM (series often up to 28.7 µM), inactives show at the highest dose activity change, negative = inhibition, actives largely listed as inhibitors | actives 5.9% (n = 310,000) | AID 504832
#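 Compounds are pin-transferred into medium, infected erythrocytes (2% hematocrit, 0.1% parasitemia final) are added, and plates sit one parasite generation at 37 C in 5% CO2. Detection reagent is then added and luminescence measured.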
# AMA1-RON2 inh: disrupts binding of P. falciparum AMA1 to RON2; AlphaScreen AMA1-biotinylated RON2 peptide binding; Potency, µM (top dose mostly 58.2 µM), inactives show top-dose activity change, negative = inhibition, most hits filed as inhibitors; actives 0.2% (n = 360,000);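 also: 0% = vehicle wells and -100% = peptide control; nearly all actives have a fitted effect of over 45% in size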
#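 AMA1 (3D7) with his tag at 25 nM final met compounds first, then biotinylated RON2 peptide at 25 nM; detection used donor plus acceptor beads, 10 µg/mL apiece, read by AlphaScreen after 30 min at room temperature.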
# HCV inh: HCV inhibition; actives 3.4% (n = 340,000); AID 651820; Potency, µM (highest dose often 41.8 µM), for the others: at the top dose activity change, negative = inhibition, actives largely listed as inhibitors; Huh7.5.1 HCVcc-Cre infection, luciferase reporter, 44 h
#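 1,000 cells/well; 4 h culture; + compound; + HCVcc-Cre (~0.5 moi); 44 h; luciferase substrate, RT 15 min; read 15 sec.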
# Pf growth 96h: inhibits malaria parasite growth, 96 h. P. falciparum luciferase reporter growth, 96 h. Potency, µM (titrated, usually from 28.7 µM), inactives show at the top dose activity change, negative = inhibition, usual class: inhibitors. actives 6.9% (n = 320,000). AID 504834
#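 Compounds incubated with erythrocytes infected by luciferase-expressing P. falciparum (2% hematocrit, 0.05% parasitemia final) for 96 hours, 37 C in 5% CO2. Growth inhibition scored as decreased luciferase luminescence.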
# Numbers without * were called inactive; ? = inconclusive; nt = no result given; [ ] = dose if it differs, or a comment. Calls follow the shape of the dose curve; as a rule, active = well fitted curve in the direction sought with a large enough effect; inconclusive = small, poorly fitted or top-dose-only effect, or another doubt; inactive = no such curve, though single readings can be large; an effect the other way counts as inactive or inconclusive. Unless noted, % is scaled to controls: 0 for no effect and ±100 for the full control effect; potency is read from the fitted curve at half-maximal effect.
SMILES,Pf growth 48h,AMA1-RON2 inh,HCV inh,Pf growth 96h
Cn1c(-c2cccc([N+](=O)[O-])c2)cnc1NCc1cccc(F)c1,44.7%,?,0.4%,4.65µM*
COc1cc2c(cc1NC(=O)CSc1nc3cc(Cl)ccc3s1)oc1ccccc12,30.4%,-6.6%,-2.5%,13.5%
COc1ccc(-c2cn[nH]c2-c2ccc(OCc3ccccc3)cc2O)cc1OC,8.28µM*,78.0%,?,0.8%
COc1ccc(Cl)cc1NS(=O)(=O)c1ccc2c(c1)NC(=O)CCS2,17.2%,1.2%,0.0%,7.38µM*
Cc1cccc(-c2nc(CS(=O)CC(=O)N3CC(C)CC(C)C3)c(C)o2)c1 (stereo unspecified),19.4%,6.0%,-8.6%,-4.6%
CC(C)N(C(=O)Cn1cc(S(=O)(=O)CC(=O)NCc2ccccc2)c2ccccc21)C(C)C,26.1%,2.7%,-13.2%,-16.2%
Cc1nnc(SC(C)C(=O)Nc2ccc(N3CCOCC3)cc2)n1Cc1ccccc1 (stereo unspecified),3.4%,-21.8%,?,26.3%
CCOC(=O)C1CCCN(C(=O)Cn2c(=O)c3cccn3c3cccnc32)C1 (stereo unspecified),-11.8%,-4.2%,?,10.4µM*
CCCN(CCC)C(=O)c1cc2c(=O)n3cccc(C)c3nc2s1,-1.4%[0.00184 µM],17.4%,13.6%,-7.7%
COc1ccc(NC(=O)CSc2nc3sc4c(c3c(=O)n2-c2ccc(OC)cc2)CCN(C)C4)cc1,?,-15.3%,?,?
Cc1onc(-c2ccccc2)c1-c1nnc(COC(=O)c2ccc(F)cc2)o1,nt,40.0%,nt,nt
CCCCCCN(C(=O)CCCCCN1C(=O)NC(c2ccc(-c3ccccc3)cc2)C(C(=O)OCc2ccccc2)=C1C)C(C(=O)NCCCC)c1ccc(O)c(C(=O)OC)c1 (stereo unspecified),2.08µM*,nt,nt,2.08µM*
Cc1ccc(NC(=S)Nc2cccc3cnccc23)cc1,?,7.0%,-29.0%,?
COc1ccc(CC(=O)Nc2ccc(S(=O)(=O)N3CCCC3)cc2)cc1OC,nt,3.9%,?,nt
N#Cc1cc2c(nc1Cl)CCCC2,12.2%,4.9%,?,-29.5%
CCOC(=O)c1ccc2ncc(C(=O)OCC)c(NCc3ccco3)c2c1,nt,4.1%,-13.4%,1.65µM*
Cc1ccc(NC(=O)C(=O)C2C(=O)Nc3ccccc32)cc1 (stereo unspecified),103.5%,98.9%,6.5%,52.2%
COc1cc(-c2nnc(SCC(=O)/C(C#N)=C(\C)N)o2)cc(OC)c1OC,?,-0.9%,?,9.28µM*
Cc1cc(C)cc(OCC(=O)O/N=C(\N)c2ccccn2)c1,24.6%,17.4%,-9.7%,?
O=C(COc1ccc([N+](=O)[O-])cc1Cl)N1CCOCC1,21.2%,-2.2%,5.6%,19.5%
COc1ccccc1NS(=O)(=O)c1cccc(NC(=O)NCCCl)c1,0.0%,4.5%,10.1%,11.7µM*
O=C(c1cccc(C(F)(F)F)c1)N(c1ccccn1)C1CCCCC1,-24.5%,-5.2%,-23.1%,-29.5%
O=C(CN1C(=O)NC2(CCCC2)C1=O)NCCN1C(=O)S/C(=C\c2ccccc2F)C1=O,?,9.8%,0.6%,4.65µM*
O=C1C(NS(=O)(=O)c2ccc(Br)cc2)=C(N2CCCCC2)C(=O)c2ccccc21,11.7µM*,15.8µM*,?,9.28µM*
O=C(NCC1COc2ccccc2O1)c1ccc(NC(=O)C(c2ccccc2)c2ccccc2)cc1 (stereo unspecified),9.28µM*,0.0%,?,?
SMILES,Pf growth 48h,AMA1-RON2 inh,HCV inh,Pf growth 96h
CCc1ccc2oc(C(=O)NCc3ccncc3)c(C)c2c1,25.4%,-5.7%,11.2µM*,?
COC(=O)[C@]12CCCCC=C1N(Cc1cccc3ccccc13)C(=O)[C@H](CC(=O)NCC1CCCCC1)C2,nt,4.1%,nt,nt
COc1ccc(OCC(O)CN2CCN(Cc3ccc4c(c3)OCO4)CC2)cc1 (stereo unspecified),1.2%,11.0%,26.8%,-13.2%
CN1c2ccccc2-c2nc3ccccc3n2C1c1ccccn1 (stereo unspecified),9.28µM*,65.4%,-23.7%,nt
CC(C)(C)c1ccc(CCC2OCC(C[N+]3(C)CCOCC3)O2)cc1 (stereo unspecified),?,-1.4%,9.2%,2.62µM*
CC(=O)C1=CCC(c2ccccc2Cl)N(S(=O)(=O)c2ccc(C)cc2)C1 (stereo unspecified),nt,-6.5%,nt,nt
CN(Cc1ccccc1)C(=O)c1ccc(NC(=O)Cc2cccc(NC(=O)C3CCCN(C(=O)CCc4ccccc4)C3)c2)cc1 (stereo unspecified),3.7µM*,-10.0%,?,1.47µM*
COc1ccc(OC)c(NC(=O)NCCc2c[nH]c3ccccc23)c1,?,-1.8%,?,-14.0%
Cc1ccccc1C(=O)N1CCC(C(=O)Nc2cc(C(F)(F)F)ccc2N2CCCC2)CC1,-23.7%,10.6%,-24.4%,10.4µM*
COC(=O)c1scc(C)c1S(=O)(=O)Nc1ccc(C)cc1,?,-9.3%,0.0%,11.7µM*
COC(=O)c1cc(NC(=O)Cc2ccc(OC)c(OC)c2)cc(C(=O)OC)c1,?,-3.8%,-22.5%,?
CC(=O)Nc1ccc(S(=O)(=O)NC2=C(N3CCN(Cc4ccccc4)CC3)C(=O)c3ccccc3C2=O)cc1,nt,?,?,1.17µM*
O=C(Nc1cc(C(F)(F)F)ccc1Cl)C(NCc1ccccc1)c1ccccc1 (stereo unspecified),10.4µM*,-5.0%,8.4%,9.28µM*
COC(=O)c1ccc(=O)c2nc3/c(=C/O)c(O)cc(=O)c3[nH]c12,?,1.26µM*,?,?
NC(=O)CSc1nnc(-c2ccccn2)n1Cc1ccco1,13.8%,11.4%,4.8%,23.9%
CC(=O)Nc1ccccc1N(CC(O)Cn1c2ccccc2c2ccccc21)S(=O)(=O)c1ccc(C)cc1 (stereo unspecified),?,-3.9%,11.2µM*,?
NC(=O)c1c(NC(=O)c2ccc([N+](=O)[O-])o2)sc2c1CCCC2,-55.7%,1.8%,?,32.8%
COc1ccc(C(=O)NCC(c2ccccc2)c2ccccc2)cc1S(=O)(=O)N1CCOCC1,nt,7.4%[11.6 µM],-15.9%,nt
COCCNC(=O)c1cccc(OC2CCN(Cc3cccc(C(C)=O)c3)CC2)c1,-10.0%,-6.3%,-25.7%,0.0%
CCN1C(=O)[C@H]2[C@@H](c3ccc(OC)cc3)N[C@]3(CCCN(Cc4ccc(C)cc4)C3=O)[C@H]2C1=O,nt,2.7%,nt,nt
CCOCCCNC(=O)c1ccccc1NC(=O)C1=C(C)OCCS1,5.5%,25.8%,-2.5%,0.0%
O=C(CSc1nn(-c2ccc(Cl)cc2)c(=S)s1)N1CCN(C(=O)c2ccco2)CC1,4.65µM*,-8.1%,-25.4%,-14.2%
CC(C)CN(CC(C)C)CC(O)COc1ccccc1Br (stereo unspecified),?,9.5%,10.8%,3.29µM*
COCCn1c(C)cc(C2=NNC(=Nc3ccc(OC)cc3)SC2)c1C,13.1µM*,10.5%,-19.1%,3.7µM*
O=C(O)c1c(C(=O)O)c(-c2ccc(F)cc2)n2c1CCC2,2.6%,-12.8%,29.6%,12.6%
COc1cc(C)c(NC(=S)Nc2cccc(Cl)c2C)cc1OC,12.1%,10.1%,5.8%,0.0%
COCCNC(=O)C1CCCN(C(=O)COc2ccc(C(C)(C)C)cc2)CC1 (stereo unspecified),nt,-5.6%,nt,nt
O=C(NCc1cccc(Cl)c1)C1Cc2c(-c3ccc(Cl)cc3)ccnc2O1 (stereo unspecified),nt,1.8%,nt,nt
